Test results: the supplement of paper PMC10127200
Counter-ions that a name gives are not always drawn.

Key:
Experiment in all cases: Euclidean distance of Cell Painting phenotypic profile (signed KS, 77 features) to DMSO centroid (dimensionless distance); 5 or 10 uM (library dependent); higher = stronger phenotypic change vs DMSO (phenoactivity)
Conditions in all cases: 48 h
786-O = tested on: 786-O
Outline: (§1)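 Phenoactivity is computed as Euclidean distance to the median vehicle profile. The profiles, drawn from 77 Harmony features scored as signed Kolmogorov-Smirnov statistics versus same-plate vehicle wells, were corrected for plate position, correlation-weighted and replicate-averaged at the top dose. Stained cells were imaged confocally at 20X (9 fields/well) after 48 h with library compounds at 10 or 5 uM, 0.1% DMSO final, in five cancer lines and a healthy fibroblast line.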

A549 = tested on: A549
Outline: as §1

DU145 = tested on: DU145
Outline: as §1

FB = tested on: FB
Outline: as §1

HEPG2 = tested on: HEPG2
Outline: as §1

OVCAR4 = tested on: OVCAR4
Outline: as §1

Compound | Euclidean distance (786-O) | Euclidean distance (A549) | Euclidean distance (DU145) | Euclidean distance (FB) | Euclidean distance (HEPG2) | Euclidean distance (OVCAR4)
COc1ccc(-c2cnc3c(-c4cccc5ncccc45)cnn3c2)cc1 | 0.556 | 0.926 | 1.07 | 0.678 | 0.785 | 0.818
COc1cc2ncnc(Nc3ccc(Cl)cc3F)c2cc1OC | 1.46 | 1.74 | 1.56 | 1.26 | 1.51 | 1.01
COc1ccccc1Oc1c(NS(=O)(=O)c2ccc(C(C)(C)C)cc2)nc(-c2ncccn2)nc1OCCO [Bosentan Hydrate] | 1.35 | 0.814 | 0.826 | 0.916 | 0.41 | 1.04
Cc1nc(N(C)C(=O)Cc2ccc(-c3ccccn3)cc2)sc1S(N)(=O)=O [Pritelivir (BAY 57-1293)] | 0.793 | 0.531 | 1.07 | 0.872 | 0.577 | 0.834
Cc1cc(Cl)ccc1OCCCC(=O)NO [Droxinostat] | 1.32 | 1.68 | 0.991 | 1.3 | 1.07 | 0.782
CC(C)(Oc1ccc(CCNC(=O)c2ccc(Cl)cc2)cc1)C(=O)O [Bezafibrate] | 0.885 | 1.16 | 0.777 | 1.09 | 1.04 | 1.71
C[C@H]1CNC(=O)c2cnn3ccc(nc23)N[C@H](C)c2cc(F)ccc2O1 | 4.06 | 4.83 | 5.02 | 3.45 | 2.14 | 4.45
Oc1cccc(O)c1 [Resorcinol] | 1.3 | 1.19 | 0.938 | 1.24 | 1.33 | 1.05
COc1cc2c(Nc3ccc(NC(=O)c4ccccc4)cc3)ncnc2cc1OCCCN1CCOCC1 | 2.71 | 3.81 | 3.11 | 2.7 | 1.92 | 3.02
COC(=O)c1ccccc1O [Methyl salicylate] | 0.625 | 0.514 | 0.585 | 0.713 | 0.768 | 0.636
O=C1c2c(O)ccc(O)c2C(=O)c2c(NCCNCCO)ccc(NCCNCCO)c21 [Mitoxantrone HCl] | 4.89 | 4.24 | 3.24 | 4.31 | 4.05 | 6.27
CCC1(O)C(=O)OCc2c1cc1n(c2=O)Cc2c-1nc1ccccc1c2CCNC(C)C (stereo not drawn) [Belotecan (CKD-602) hydrochloride] | 4.55 | 3.8 | 3.52 | 3.19 | 3.12 | 3.62
O=C(O)Cn1nnc(-c2cc(N3CCC(Oc4cc(F)ccc4Br)CC3)no2)n1 | 0.964 | 1.38 | 0.83 | 0.907 | 2.08 | 0.751
Cc1c(Nc2ncccc2C(=O)O)cccc1C(F)(F)F [Flunixin Meglumin] | 1.03 | 0.853 | 0.874 | 0.516 | 1.42 | 1.88
COCC(=O)Nc1c(I)c(C(=O)NCC(O)CO)c(I)c(C(=O)N(C)CC(O)CO)c1I (stereo not drawn) [Iopromide] | 1.53 | 0.999 | 0.749 | 1.04 | 0.445 | 1.07
CC(CN(C)C)CN1c2ccccc2Sc2ccccc21 (stereo not drawn) [Alimemazine Tartrate] | 1.33 | 1.55 | 1.73 | 2.43 | 2.13 | 1.33
O=c1[nH]cnc2c1ncn2[C@@H]1O[C@H](CO)[C@@H](O)[C@H]1O [Inosine] | 1.3 | 0.799 | 0.639 | 0.936 | 0.417 | 1.3
CCOC(=O)C1=C(C)NC(C)=C(C(=O)OCC)C1c1ccccc1/C=C/C(=O)OC(C)(C)C [Lacidipine] | 0.955 | 0.916 | 1.62 | 1.14 | 0.707 | 1.15
CN1CCN(c2ccc(OC(F)(F)F)c(Nc3ncc4c(n3)-c3c(c(C(N)=O)nn3CCO)CC4)c2)CC1 | 2.75 | 4.08 | 3.85 | 3.73 | 2.82 | 3.67
CCOC(=O)Nc1cc(-c2ccc(C)c(NS(C)(=O)=O)c2)nn2c(C)nnc12 [Bromosporine] | 3.34 | 2.36 | 2.42 | 4.35 | 1.13 | 2.35
CCN1CCN(Cc2ccc(-c3cc4c(N[C@H](C)c5ccccc5)ncnc4[nH]3)cc2)CC1 | 2.34 | 3.77 | 1.92 | 2.96 | 1.73 | 1.02
C[C@]12C=CC(=O)C=C1CC[C@@H]1[C@@H]2[C@@H](O)C[C@@]2(C)[C@H]1CC[C@]2(O)C(=O)CO [Prednisolone] | 1.51 | 2.15 | 2.31 | 1.67 | 2.12 | 2.19
FC(F)(F)c1ccc(/C=C/c2nc(COc3ccc(CCCCn4ccnn4)cc3)co2)cc1 [Mubritinib (TAK 165)] | 0.614 | 1.76 | 1.4 | 1.61 | 1.89 | 1.42
O=C(O)c1ccccc1 [Benzoic Acid] | 1.39 | 1.16 | 1.58 | 0.886 | 1.6 | 0.868

Compound | Euclidean distance (786-O) | Euclidean distance (A549) | Euclidean distance (DU145) | Euclidean distance (FB) | Euclidean distance (HEPG2) | Euclidean distance (OVCAR4)
CC(C)(C)Cn1c(N)nc2ccc(-c3[nH]c(C(C)(C)C)nc3-c3ccc(F)cc3)nc21 | 4.34 | 2.69 | 2.57 | 3.56 | 4.51 | 3.76
CO[C@H]1C[C@@H]2CC[C@@H](C)[C@@](O)(O2)C(=O)C(=O)N2CCCC[C@H]2C(=O)O[C@H]([C@H](C)C[C@@H]2CC[C@H](n3cnnn3)[C@H](OC)C2)CC(=O)[C@H](C)/C=C(\C)[C@@H](O)[C@@H](OC)C(=O)[C@H](C)C[C@H](C)/C=C/C=C/C=C/1C [Zotarolimus(ABT-578)] | 2.27 | 1.83 | 1.38 | 2.7 | 1.45 | 2.09
CCOC(=O)[C@H](CCc1ccccc1)N[C@@H](C)C(=O)N(CC(=O)O)C1Cc2ccccc2C1 [Delapril Hydrochloride] | 1 | 1.15 | 0.898 | 1 | 0.353 | 1.06
CC[C@H](C)C(=O)O[C@H]1C[C@@H](C)C=C2C=C[C@H](C)[C@H](CC[C@@H]3C[C@@H](O)CC(=O)O3)[C@H]21 [Lovastatin] | 1.17 | 1.61 | 0.903 | 2 | 2.11 | 0.909
COC(=O)[C@H]1[C@H]2C[C@@H]3c4[nH]c5cc(OC)ccc5c4CCN3C[C@H]2C[C@@H](OC(=O)c2cc(OC)c(OC)c(OC)c2)[C@@H]1OC [Reserpine] | 1.54 | 1.58 | 1.94 | 1.51 | 0.642 | 1.29
O=C(/C=C\n1cnc(-c2cc(C(F)(F)F)cc(C(F)(F)F)c2)n1)N1CC(F)(F)C1 | 3.83 | 3.69 | 3.2 | 2.48 | 3.62 | 4
CN(C)CCC[C@@]1(c2ccc(F)cc2)OCc2cc(C#N)ccc21 [Escitalopram Oxalate] | 1.58 | 1.12 | 1.67 | 0.918 | 0.791 | 1.43
Nc1ccc(S(=O)(=O)NC(=O)c2ccccc2)cc1 [Sulfabenzamide] | 0.937 | 0.388 | 0.77 | 0.837 | 0.665 | 1.75
Cc1cnc(C(=O)O)c[n+]1[O-] [Acipimox] | 1.86 | 0.99 | 0.959 | 0.682 | 1.59 | 0.964
O=c1c(-c2ccc(O)cc2)coc2cc(O)ccc12 [Daidzein] | 0.746 | 0.736 | 0.716 | 0.782 | 0.606 | 1.13
O=C(Cn1cnnn1)N[C@@H]1C(=O)N2C(C(=O)O)=C(CSc3nncs3)CS[C@H]12 [Ceftezole] | 1.01 | 0.658 | 0.963 | 1.09 | 0.476 | 0.782
COc1ccc(-c2ccc3ncc4c(c3c2)n(-c2ccc(N3CCNCC3)c(C(F)(F)F)c2)c(=O)n4C)cn1 | 6.24 | 5.51 | 7.61 | 6.11 | 5.69 | 5.98
N[C@H]1C[C@@H]1c1ccc(-c2cccc(O)c2)cc1 | 1.26 | 1.27 | 1.07 | 1.18 | 0.624 | 1.45
CC(C)(C)NS(=O)(=O)c1cncc(-c2cc(F)c3nc(N)nn3c2)c1 | 0.676 | 0.836 | 1.2 | 1.61 | 0.94 | 1.09
CN(C)[C@@H]1C(O)=C(C(N)=O)C(=O)[C@@]2(O)C(O)=C3C(=O)c4c(O)cccc4[C@@](C)(O)[C@H]3[C@H](O)[C@@H]12 [Oxytetracycline Dihydrate] | 1.33 | 0.832 | 1.09 | 1.19 | 1.9 | 1.3
COc1cccc2cc(-c3nc([C@H]4CC[C@H](C(=O)O)CC4)n4ncnc(N)c34)[nH]c12 | 2.33 | 2.18 | 1.44 | 3.76 | 2.92 | 3.56
Cc1cc(N2CCOCC2)ccc1Nc1nc(NC2CCCCC2)c2[nH]cnc2n1 | 1.79 | 2.73 | 1.25 | 1.29 | 1.78 | 1.73
CC1(C)CC(=O)c2c(C(F)(F)F)nn(-c3ccc(C(N)=O)c(N[C@H]4CC[C@H](O)CC4)c3)c2C1 | 3.06 | 2.99 | 3.09 | 3.59 | 3.83 | 2.73
O=C(O)Cc1ccccc1Nc1c(Cl)cccc1Cl [Diclofenac Diethylamine] | 0.84 | 0.842 | 0.728 | 0.689 | 0.397 | 0.97
CC[C@H]1OC(=O)[C@H](C)[C@@H](O[C@H]2C[C@@](C)(OC)[C@@H](O)[C@H](C)O2)[C@H](C)[C@@H](O[C@@H]2O[C@H](C)C[C@H](N(C)C)[C@H]2O)[C@](C)(OC)C[C@@H](C)C(=O)[C@H](C)[C@@H](O)[C@]1(C)O [Clarithromycin] | 0.952 | 0.722 | 0.938 | 0.905 | 0.629 | 0.909
COc1c2occc2c(OC)c2c(=O)cc(C)oc12 [Khellin] | 1.37 | 0.619 | 0.84 | 0.769 | 1.17 | 0.887
CCC(CC)CC1(C(=O)Nc2ccccc2SC(=O)C(C)C)CCCCC1 | 1.26 | 1.07 | 0.832 | 1 | 0.428 | 0.986
NC(=O)c1cccc2cn(-c3ccc([C@@H]4CCCNC4)cc3)nc12 [Niraparib (MK-4827) tosylate] | 2.41 | 2.21 | 1.59 | 2.49 | 2.86 | 1.92
CO[C@@H]1[C@H](OC(=O)/C=C/C=C/C=C/C=C/C(=O)O)CC[C@]2(CO2)[C@H]1[C@@]1(C)O[C@@H]1CC=C(C)C [Fumagillin] | 2.75 | 2.91 | 4.57 | 2.95 | 1.89 | 3.29
